Screens: PubChem BioAssay, National Center for Advancing Translational Sciences (NCATS)
AMA1 RON2 block: qHTS for Inhibitors of AMA1-RON; Towards Development of Antimalarial Drug Lead: Primary Screen; AID 720542, 2013; Potency, µM (highest dose often 58.2 µM), for inactives: at the highest dose activity change, negative = inhibition, usual class: inhibitors; AlphaScreen AMA1-biotinylated RON2 peptide binding; 0.2% of 360,000 active;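 further: 0% = vehicle wells and -100% = peptide control; nearly all actives have a fitted effect of over 45% in size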
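AMA1 (3D7) with his tag at 25 nM final met compounds first, then biotinylated RON2 peptide at 25 nM; detection used donor plus acceptor beads, 10 µg/mL apiece, read by AlphaScreen after 30 min at room temperature.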
Pf growth 96h: Primary qHTS for delayed death inhibitors of the malarial parasite plastid, 96 hour incubation; P. falciparum luciferase reporter growth, 96 h; Potency, µM (doses to about 28.7 µM), for inactives: at the highest dose activity change, negative = inhibition, usual class: inhibitors; 6.9% of 320,000 active
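P. falciparum expressing integrated firefly luciferase grown in erythrocytes (2% hematocrit, 0.05% parasitemia final) with compounds for 96 hours at 37 C, 5% CO2. Growth inhibition read as loss of luminescence after adding luciferase detection reagent.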
Pf growth 48h: Primary qHTS for delayed death inhibitors of the malarial parasite plastid, 48 hour incubation; P. falciparum luciferase growth in erythrocytes, 48 h; Potency, µM (series often up to 28.7 µM), without a hit: top-dose activity change, negative = inhibition, actives largely listed as inhibitors; 5.9% of 310,000 active; AID 504832, 2011
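Erythrocytes infected with P. falciparum carrying an integrated firefly luciferase reporter (2% hematocrit, 0.1% parasitemia final) were exposed to compounds in RPMI 1640 with 0.5% Albumax at 37 C, 5% CO2. Growth inhibition was scored as reduced luminescence.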
HCV inhibitor: qHTS Assay for Inhibitors of Hepatitis C Virus (HCV). Huh7.5.1 HCVcc-Cre infection, luciferase reporter, 44 h. Potency, µM (titrated, usually from 41.8 µM), inactives show top-dose activity change, negative = inhibition, most hits filed as inhibitors. 3.4% of 340,000 active. AID 651820, 2012
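After 44 h co-culture of compound, cells and HCVcc-Cre (~0.5 moi), substrate is added for 15 min at room temperature and luciferase measured over 15 sec. Cells were seeded at 1,000/well and pre-cultured 4 h.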
* marks the source's active call; other numbers are inactive results; ? = inconclusive; / = not tested or not shown; [ ] = remark or other dose. Shown are actives, neighbours in structure and some others; about 11% of the full set was active somewhere. The call rests on the fitted dose curve; in most records, active means well fitted curve in the direction sought with a large enough effect; inconclusive means small, poorly fitted or top-dose-only effect, or another doubt; inactive means no such curve, though single readings can be large; an effect the other way counts as inactive or inconclusive. Unless noted, on the % scale 0 is the no-effect control and ±100 the full control effect; potency means the concentration at half of the fitted maximal effect.

SMILES | AMA1 RON2 block | Pf growth 96h | Pf growth 48h | HCV inhibitor
COc1ccc(C(=O)NCc2nnc(SC)n2Cc2ccccc2)cc1 | 22% | 24% | -12% | -7%
Cc1cc(C(=O)Nc2ccc3ccccc3c2)oc1C | -20% | -23% | 117% | 11µM*
N#C/C(=C\c1c(Oc2ccccc2F)nc2ccccn2c1=O)C(=O)NC1CCS(=O)(=O)C1 (stereo unspecified) | -4% | 9.3µM* | ? | 10%
OCc1cccc(-c2csc(C(O)c3ccco3)n2)c1 (stereo unspecified) | 8% | / | / | /
COc1ccc(NC(=O)N(C2CCCCC2)C(C)c2ccco2)c(OC)c1 (stereo unspecified) | -5% | 0%[5.75 µM] | -6% | ?
CCN(CC)C(=O)c1ccc(S(=O)(=O)N2CCC(c3nc4ccccc4s3)CC2)cc1 | -2% | ? | ? | 2.5µM*
O=C(NCC(c1ccco1)N1CCN(c2ccccc2F)CC1)C(=O)NC1CCCCC1 (stereo unspecified) | -20% | ? | -10% | 2%
Cn1cnc(C(=O)NC2CCN(C(=O)OC(C)(C)C)CC2)c1C(=O)NC1CCN(C(=O)OC(C)(C)C)CC1 | 0% | / | / | 0%
COCCCNCCCOc1ccc(Cl)cc1Br | 15% | ? | ? | 13µM*
COc1ccc(C(=O)NCCc2ccc(Cl)cc2)cc1S(=O)(=O)N1CCCCC1C (stereo unspecified) | -5% | ? | ? | 8.9µM*
COc1ccccc1N1CCN(C(=O)c2c(C)noc2C)CC1 | -2% | 47% | 6% | 6%
c1ccc(Cn2c[n+](Cc3ccccc3)c3ccccc32)cc1 | -2% | 6.6µM* | ? | 17%
COc1ccc2c(c1)C(=O)[C@@H](O)[C@H](c1ccc(OC)c(Br)c1)O2 | 74% | 3.3µM* | 3.7µM* | -27%[8.37 µM]
COc1ccc2c(c1)oc(=O)c1ccccc12 | 4% | 1% | 37% | ?
Cc1ccc(F)cc1NC(=O)C1CC(=O)N(CCc2ccccc2)C1 (stereo unspecified) | 22% | 22% | 4% | 20%
Cc1cc(Cl)ccc1OCc1cn2cccnc2n1 | 0% | 105% | 82% | -3%
COc1cc(-c2nnc(SCC(=O)c3cc(C)n(CC4CCCO4)c3C)o2)cc(OC)c1OC (stereo unspecified) | -6% | -19%[5.75 µM] | 8.3µM* | ?
O=C(CCc1ccccc1)Nc1cccnc1Cl | 3% | 70% | 55% | 10%
Cc1cc2ncn(S(=O)(=O)c3ccc(S(N)(=O)=O)cc3)c2cc1C | 12% | / | / | -15%
CCN1C(=O)[C@H]2[C@@H](c3ccc(-c4cccc(Cl)c4)cc3)N[C@@](CC(C)C)(C(=O)OC)[C@H]2C1=O | -1% | / | / | 8%
CN(C)CCSc1nc(-c2ccccc2)nc2c1CCC2 | 0% | ? | -22% | -7%
CCN(C(=O)CSc1nc2n[nH]c(C)c2c(=N)n1-c1ccc(Cl)c(C)c1)c1cccc(C)c1 | 2% | 26% | ? | ?
Cc1nc(N2CCN(S(=O)(=O)c3cccs3)CC2)c2c(-c3ccccc3)c(C)sc2n1 | 120% | / | / | /
Cc1cccc(C)c1NC(=O)c1cnccn1 | 18% | ? | 2% | 18%
CCCCC1(C)NC(=O)c2c(C)sc(C(=O)OCC)c2N1 (stereo unspecified) | 21% | 8.3µM* | ? | ?
SMILES | AMA1 RON2 block | Pf growth 96h | Pf growth 48h | HCV inhibitor
Cc1c(Cl)c([N+](=O)[O-])nn1Cc1ccc(C(=O)N/N=C\c2cccc(Br)c2)o1 | -7% | ? | 9.3µM* | ?
COc1ccc(CCNC(=O)CN2C(=O)NC(c3ccccc3)(c3ccccc3)C2=O)cc1 | -16% | / | / | ?
CC(C)(C)C(=O)Nc1cccc(-c2ncon2)c1 | -14% | 37% | 46% | 18%
O=C(NNC(=O)c1cc(-c2ccc(Cl)cc2)nc2ccccc12)c1csc(N2CCOCC2)n1 | 150% | -14% | ? | ?
O=C(c1ccccc1NS(=O)(=O)c1ccc(F)cc1)N1CCOCC1 | 15% | 143% | 2% | 16%
CCOC(=O)C1(Cc2ccc(OC)cc2)CCN(C(=O)c2sc(C)nc2C)CC1 | 2% | 9% | -9% | ?
COCCCN(C(=O)c1ccccc1F)c1nc(-c2ccc(OC)cc2)cs1 | -3% | -8% | ? | 10µM*
O=C(NC1CCCCCC1)C(=S)NCCc1ccccc1 | 37% | 10µM* | 25% | 3%
CCN1C(=O)[C@H]2[C@@H](c3ccc(-c4ccc(C(C)=O)cc4)c(OC)c3)N[C@@](Cc3ccccc3)(C(=O)OC)[C@H]2C1=O | -5% | 9.3µM* | 8.3µM* | ?
Cc1ccc(NC2CC(=O)N(c3ccc(N4CCCCC4)cc3)C2=O)cc1 (stereo unspecified) | -6% | 1.7µM* | 4% | -18%
S=C1NC2CCCCC2N1 (stereo unspecified) | -5% | 14% | 45% | -2%
CC(C)(C)OC(=O)N1CCC(NC(=O)c2nc[nH]c2C(=O)NC2CCN(C(=O)OC(C)(C)C)CC2)CC1 | 92% | 3.7µM* | 3.7µM* | 7%
CCCCOc1ccccc1C1NC(=O)NC(C)=C1C(=O)OCCOCC (stereo unspecified) | 0% | ? | 0% | 16%
Cc1nn(-c2ccccc2)c(C)c1/C=N/Nc1nc2ccccc2[nH]1 | ? | ? | 0.59µM* | ?
CCOc1ccc(NC(=O)COC(=O)C2C3CC4OC(=O)C2C4C3)cc1 (stereo unspecified) | 0% | 44% | ? | 22%
COc1ccccc1NC(=O)N(C1CCCC1)C1CCN(C(C)=O)CC1 | 3% | ? | 2% | 14%
COC(=O)c1c(NC(=O)COC(=O)c2ccc(O)cc2)sc2c1CCCCC2 | -9% | ? | ? | 3.2µM*
CC1(CCc2ccccc2)NC(=O)N(CC(=O)Nc2ccccc2C#N)C1=O (stereo unspecified) | 4% | 12% | -2% | ?
Cc1cccc(Oc2ccc(NC(=O)C3=CC=CN4CCS(=O)(=O)N=C34)cc2)c1 | -7% | 12µM* | ? | 10%
CCCn1c(NC(=O)C2CCN(C(=O)c3ccccc3C)CC2)nc2ccccc21 | 68% | ? | 12µM* | ?
CCOC(=O)CNC(=S)N(Cc1ccccc1)Cc1cccnc1 | -2% | ? | -6% | -5%
Cc1coc2c(C)c3oc(=O)c(CCC(=O)NCCCn4ccnc4)c(C)c3cc12 | -20% | ? | 10µM* | ?
Cc1cc(/C([O-])=C(/C(=S)Nc2ccc(F)cc2)[n+]2ccccc2)c(C)n1-c1ccc(F)cc1 | 3% | ? | 19% | 14µM*
CC(C)(C)c1ccc(C(=O)O[C@H]2[C@H](Cc3ccccc3)NS(=O)(=O)[C@H]3C[C@@H]4C=C[C@]23O4)cc1 | -10% | 12µM* | 13µM* | ?
CCN(CC)CCNC1=CC(=O)OC12CCCCC2 | -3% | 15µM* | 11% | 6%
O=c1c(-c2ccc(O)cc2O)coc2cc(O)cc(O)c12 | -23% | 1.2µM* | 87% | -11%
